# Data published in publication PMC4336329 (PLoS ONE, 2015).
# Among all 310,000 compounds or so, about 14,000 (4.5%) showed an effect of 50% or more. Effects have a minus sign here. The list comes from a sample in which strong results are over-represented; it also holds similar structures and randomly drawn compounds.
# Biological target: human ether-à-go-go-related gene (hERG) potassium channel (human, UniProt Q12809)
# Assay: primary screen, population patch clamp on CHO cells stably expressing hERG; higher = less effect of the substance
# 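Note: peak tail current of the secondary pulse compared with the same well before compound.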
# Sequence of human ether-à-go-go-related gene (hERG) potassium channel (Q12809 whole entry, looked up): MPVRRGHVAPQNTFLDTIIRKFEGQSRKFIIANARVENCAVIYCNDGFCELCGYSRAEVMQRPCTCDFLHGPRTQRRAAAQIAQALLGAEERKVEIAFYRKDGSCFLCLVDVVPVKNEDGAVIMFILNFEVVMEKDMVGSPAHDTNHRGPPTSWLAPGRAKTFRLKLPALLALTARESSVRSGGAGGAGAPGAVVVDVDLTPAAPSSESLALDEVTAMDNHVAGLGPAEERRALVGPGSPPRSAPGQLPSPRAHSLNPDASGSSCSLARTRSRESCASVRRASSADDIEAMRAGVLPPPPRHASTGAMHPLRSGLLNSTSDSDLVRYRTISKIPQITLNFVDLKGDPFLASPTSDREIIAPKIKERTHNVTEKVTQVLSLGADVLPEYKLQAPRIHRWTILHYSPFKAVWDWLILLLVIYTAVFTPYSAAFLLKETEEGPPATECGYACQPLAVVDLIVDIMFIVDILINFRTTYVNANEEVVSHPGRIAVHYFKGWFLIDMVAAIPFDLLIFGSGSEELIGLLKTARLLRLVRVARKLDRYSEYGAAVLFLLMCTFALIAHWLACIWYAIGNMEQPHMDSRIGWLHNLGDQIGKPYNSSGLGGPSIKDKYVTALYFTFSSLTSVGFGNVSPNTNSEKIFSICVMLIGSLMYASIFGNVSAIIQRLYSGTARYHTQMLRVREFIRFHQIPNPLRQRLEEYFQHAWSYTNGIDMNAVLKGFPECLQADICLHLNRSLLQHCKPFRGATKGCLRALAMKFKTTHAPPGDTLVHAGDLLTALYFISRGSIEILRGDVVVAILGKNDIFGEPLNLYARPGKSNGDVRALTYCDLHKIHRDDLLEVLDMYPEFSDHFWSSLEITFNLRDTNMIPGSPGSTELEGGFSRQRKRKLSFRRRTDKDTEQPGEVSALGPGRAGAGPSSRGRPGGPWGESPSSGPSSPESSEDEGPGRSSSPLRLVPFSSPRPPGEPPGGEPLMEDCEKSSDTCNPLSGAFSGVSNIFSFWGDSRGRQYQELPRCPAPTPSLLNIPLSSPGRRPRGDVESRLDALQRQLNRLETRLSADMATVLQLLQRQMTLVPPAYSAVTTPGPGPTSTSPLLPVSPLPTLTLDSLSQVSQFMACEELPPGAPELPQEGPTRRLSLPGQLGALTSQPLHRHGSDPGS
row,SMILES,"hERG current change (%, negative = inhibition) at 10uM [%]"
1,COc1ccc(NC(=O)c2sc(SC)nc2N)cc1,-0.0249
2,COc1ccc(CNS(=O)(=O)CCNC(=O)c2cccc(OC)c2)cc1,-78.1
3,O=C1NC(=O)C(=Cc2ccc(N3CCOCC3)cc2)C(=O)N1,12.9
4,Cc1ccc(NC(=O)C2(NC(=O)c3cccc(N4C(=O)CSC4c4ccccc4)c3)CCCCC2)cc1 (stereo not shown),2.72
5,Cc1ccc(Nc2nc(N)nc(CCl)n2)c(C)c1,16.1
6,O=C(Cn1cncn1)N/N=C/c1cccc(Cl)c1,16.3
7,Cc1cc(C(=O)CSc2nnc(NCc3ccccc3)s2)c(C)n1C,-9.15
8,Cc1nn2c(COc3ccc(NC(=O)c4ccccc4)cc3)nnc2c2ccccc12,4.38
9,CCC1(c2ccccc2)NC(=O)N(CC(=O)NC2(C#N)CCCCC2)C1=O (stereo not shown),2.94
10,O=C(O)CCc1n[nH]c(=S)[nH]c1=O,5.81
11,C#CCOC(=O)C[N+](C)(C)C/C=C/c1ccccc1.[Cl-],10.4
12,Cn1c(O)c(N=NC(=O)c2ccccc2O)c2ccccc21,13.6
13,O=C(OC1CCOC1=O)c1ccc(CO)cc1 (stereo not shown),27.4
14,CC(C(=O)NCCN1CCOCC1)c1ccc([N+](=O)[O-])cc1 (stereo not shown),16.7
15,COc1ccc(C(=O)NCC(=O)OCC(=O)Nc2cc([N+](=O)[O-])ccc2F)cc1,-23.4
16,Cc1cccc(C)c1NC(=O)NNC(=O)c1cc(C(C)(C)C)nn1Cc1ccccc1,0.818
17,COc1ccc(C)cc1NC(=O)C(c1ccccc1)N1CCNC(=O)C1 (stereo not shown),-5.31
18,O=C(/C=C/c1ccco1)N/C(=C\c1ccco1)C(=O)NCCc1nc2ccccc2[nH]1,-22.6
19,CCn1c(SC)nnc1C1CCN(S(=O)(=O)c2ccc(OC)cc2)CC1,-4.3
20,O=C(C[n+]1ccc(C(=O)N/N=C/c2ccc(OCc3ccccc3)cc2)cc1)c1ccccc1.[Br-],1.3
21,CCOC(=O)Cc1cc(C)[nH]c1C(=O)OCC,-5.81
22,Cc1cc(=O)n2[nH]c(C(F)(F)F)c(-c3ccccc3)c2n1,3.6

row,SMILES,"hERG current change (%, negative = inhibition) at 10uM [%]"
1,Cc1cc2nc(-c3ccc(SCC(=O)Nc4ccc(S(=O)(=O)N5CCCC5)cc4)nc3)[nH]c2cc1C,8.52
2,COc1cccc(C(=O)Nc2sc(C(C)C)cc2C(N)=O)c1OC,-50.5
3,OCCC1CN(Cc2nc(-c3ccccc3)cs2)CCN1Cc1ccc(F)cc1 (stereo not shown),-69.8
4,CCS(=O)(=O)Nc1ccc(Cc2ccncc2)cc1,-0.00702
5,CCN1CCN(c2ccc(NC(=O)c3ccccc3F)cc2Cl)CC1,-70.1
6,Cc1ccc(-n2cc(CNCCc3cscn3)c(-c3ccc(F)cc3)n2)cc1,-59
7,COc1cc(F)ccc1CN1CCC(n2nccc2NC(=O)C2CCOC2)CC1 (stereo not shown),-14.5
8,CCOC(=O)CC1COCCN1C(=O)c1ccc2oc(Cc3ccccc3)nc2c1 (stereo not shown),1.91
9,O=C(NCCN1CCN(C(=O)c2ccc([N+](=O)[O-])cc2)CC1)C(=O)Nc1ccc(F)cc1,-76.8
10,CC(C)CN1CCN(Cc2nc3ccccc3s2)CC1CCO (stereo not shown),-56.8
11,CCCOc1ccc(NC2=CC(=O)CC(C)(C)C2)cc1,1.89
12,CC(=O)Nc1ccc(S(=O)(=O)NC(C)c2ccccc2)cc1 (stereo not shown),13.2
13,COc1ccccc1CNS(=O)(=O)c1cc2c3c(c1)CCN3C(=O)CC2,-4.02
14,O=C(CSc1nnc(-c2ccco2)n1Cc1ccco1)Nc1ccccc1,-70.7
15,O=C(O)c1ccc(NS(=O)(=O)c2ccc(NC(=O)c3ccccc3Cl)cc2)cc1,19
16,CC(=O)c1ccc(N2CCN(C(=O)c3n[nH]c4ccccc34)CC2)cc1,-34.3
17,N#C/C(=C/c1ccc(Sc2nc3ccccc3[nH]2)o1)c1cccc(Br)c1,21.3
18,O=C(NCc1ccco1)C1CCN(C(=O)c2ccc([N+](=O)[O-])cc2)CC1,-53
19,CCCS(=O)(=O)N1CCC(C(=O)NCCN2CCCC2)CC1,-7.65
20,CC(C)N(Cc1nnc(-c2ccc(Cl)cc2)o1)C(=O)C1=COCCO1,-19.9
21,O=C(NCc1cccnc1)c1ccccc1-c1ccccc1,-0.462
